Source: PubChem BioAssay (National Center for Advancing Translational Sciences (NCATS))
Rows were chosen to be rich in hits. Some 15% of all compounds tested hit in one or more screens of this group.
SARS PLpro yeast = inhibitors of SARS-CoV papain-like protease in yeast. S. cerevisiae expressing SARS-CoV PLpro, growth rescue. Potency, µM (doses to about 32.9 µM), for inactives: top-dose activity, positive = growth rescue, usual class: activators. 0.19% of 330,000 active; calls by dose curve; further: potency means the concentration at half of the fitted maximal effect; 0% is about no effect; nearly all actives have a fitted effect of over 55% in size
Pf growth 48h = P. falciparum growth inhibition at 48 hours (one generation); P. falciparum luciferase growth in erythrocytes, 48 h; Potency, µM (highest dose often 28.7 µM), for the others: at the highest dose activity change, negative = inhibition, usual class: inhibitors; 5.9% of 310,000 active; AID 504832; further: potency means the concentration at half of the fitted maximal effect; on the % scale 0 is the no-effect control and ±100 the full control effect
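Here the parasites carry a stable luciferase gene and grow inside erythrocytes in Albumax-based RPMI medium with compound for one erythrocytic cycle. Activity is scored as loss of luminescent signal.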
HCV inhibitor = blocks hepatitis C virus; Potency, µM (series often up to 41.8 µM), inactives show at the top dose activity change, negative = inhibition, actives largely listed as inhibitors; 3.4% of 340,000 active; Huh7.5.1 HCVcc-Cre infection, luciferase reporter, 44 h; further: potency means the concentration at half of the fitted maximal effect; on the % scale 0 is the no-effect control and ±100 the full control effect
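Luciferase read-out (15 sec integration) after a 15 min room-temperature substrate step quantifies HCVcc-Cre infection. Cells, 1,000 per well, had compound added 4 h post-plating, then virus at ~0.5 moi, and were cultured 44 h.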
Pf growth 96h = inhibits malaria parasite growth, 96 h. P. falciparum luciferase reporter growth, 96 h. Potency, µM (titrated, usually from 28.7 µM), for inactives: at the highest dose activity change, negative = inhibition, hits mostly inhibitors. 6.9% of 320,000 active. AID 504834; further: potency means the concentration at half of the fitted maximal effect; on the % scale 0 is the no-effect control and ±100 the full control effect
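Infected RBCs, 2% Hct / 0.05% parasitemia final; luciferase-reporter P. falciparum; cpd 96 h, 37 C, 5% CO2; luciferase detection reagent; luminescence.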
Sm TGR inh = blocks Schistosoma mansoni thioredoxin glutathione reductase; 3% of 360,000 active; AID 485364; purified TGR, DTNB reduction, TNB absorbance 405 nm; Q962Y6; Potency, µM (titrated, usually from 114 µM), inactives show top-dose activity change, negative = inhibition, hits mostly inhibitors; further: potency means the concentration at half of the fitted maximal effect; on the % scale 0 is the no-effect control and ±100 the full control effect; nearly all actives have a fitted effect of over 60% in size
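Kinetic colorimetric format: TGR-catalysed, NADPH-driven DTNB reduction monitored via TNB absorbance. Enzyme dispensed at 20 nM; compound exposure 15 min at room temperature before reaction start.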
HCMV antiviral = human cytomegalovirus inhibition; activity change, negative = inhibition, % at 57.5 µM; 4.5% of 410,000 active; HFF cells, HCMV-luciferase reporter, 72 h; active compounds read low; in the data active means activity change below about -60%; inconclusive means no clear call, values can overlap the other calls; inactive means above about -39%; further: on the % scale 0 is the no-effect control and ±100 the full control effect
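Compounds were evaluated in HFFs infected with an HCMV luciferase reporter virus (MOI 1 PFU/cell). Luciferase in lysates collected 72 h post infection served as the replication measure.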
Active calls of the source: *; u = inconclusive; x = no result given; [ ] = another dose, or the depositor's remark. Unless noted, the call rests on the fitted dose curve; in most records, active means well fitted curve in the direction sought with a large enough effect; inconclusive means small, poorly fitted or top-dose-only effect, or another doubt; inactive means no such curve, though single readings can be large; an effect the other way counts as inactive or inconclusive.

SMILES	SARS PLpro yeast	Pf growth 48h	HCV inhibitor	Pf growth 96h	Sm TGR inh	HCMV antiviral
C=C1C(n2cnc3c(=O)[nH]c(N)nc32)C[C@H](O)[C@H]1CO (some centres not stated)	x	u	x	6µM*	x	x
Nc1nc(N)c(S(=O)(=O)c2ccccc2)c(Nc2ccc(F)cc2)n1	x	x	x	x	12%	-1
COc1ccc2c(c1)c[n+](C)c1c3cc(OC)c(OC)cc3ccc21	x	x	x	x	x	-96*
Cc1cc2nccc(-c3ccc(OCCCF)cc3)n2n1	-2%	16%	u	20%	1%	-61*
CC1CCCC(NC(=O)CCC(=O)N2CCOc3ccccc32)C1C (configuration not stated)	-1%	9%	18%	9.3µM*	-4%	-37
COc1ccc(-c2csc(NC(=O)CCN3C(=O)C4CC=CCC4C3=O)n2)cc1OC (configuration not stated)	-2%	10µM*	u	u	-1%	4
Cn1nnnc1SCC(=O)Nc1ccccc1[N+](=O)[O-]	-1%	38%	13%	147%	2%	-8
Cc1cc(N(C)NC(=S)Nc2ccccc2)nc(C)n1	3%	22%	9%	-26%	-2%	-91*
O=C1C(c2nnnn2-c2ccc(F)cc2)N(C2CC2)C(=O)N1c1ccccc1 (configuration not stated)	x	x	x	x	x	-6
C[C@H]1CCC[C@H](O)CCCCCc2cc(O)cc(O)c2C(=O)O1	2%	u	-83%	12µM*	6%	-98*
CCCCn1c(SCC(=O)OC)nc2c1c(=O)n(C)c(=O)n2C	4%	-5%	5%	-5%[5.75 µM]	0%	18
O=C(O)/C=C\C(=O)NCc1cccnc1	-3%	19%	18%	2.6µM*	-9%	9
COc1ccc(-c2csc(NC(=O)CCNC(=O)c3ccco3)n2)cc1	x	x	x	x	x	-7
CN(CC(=O)Nc1ccccc1C(F)(F)F)C(=O)CSc1nnc(-c2ccncc2)n1C	x	x	3%	x	x	u
Clc1ccccc1-c1nn2c(-c3ccncc3)nnc2s1	1%	10µM*	u	u	-23%	x
CC1=Nc2ccccc2/C1=C/c1c(O)[nH]c(=O)[nH]c1=O	11%	3%	2%	2.1µM*	-20%	4
O=C(NCc1ccc(F)cc1)c1cccc(S(=O)(=O)N2CCOCC2)c1	-10%	u	0%	-3%	-19%	-12
CCCOc1ccc(N2C(=O)CC(N3CCC(C(=O)OCC)CC3)C2=O)cc1 (configuration not stated)	-50%	9%	7%	-22%	0%	14
CC(=O)Nc1ccc(S(=O)(=O)Nc2cccc(-n3c(C)nc4ccccc4c3=O)c2)cc1	-4%	u	-4%	1%	-19%	-25
O=Cc1cccn1-c1c(C(=O)O)cnn1-c1ccccc1	-2%	16%	-2%	10µM*	2%	-28
CCOCCn1ccc2c(OCC(=O)Nc3ccc(OC(F)(F)F)cc3)cccc2c1=O	x	x	x	x	8%	-2
O=S(=O)(NCc1ccc(Cl)cc1)c1cccc2cccnc12	-1%	7%	16%	16%	-1%	-38
COc1cc(CNc2ncnc3c2ncn3[C@H]2CN(Cc3ccc(-c4ccccc4)cc3)C[C@@H](CO)O2)cc(OC)c1OC	x	x	x	x	x	-66*
CCc1cc2c(=O)c(-c3cscn3)coc2c(CN(C)C)c1O	-16%	12µM*	-7%	u	0%	u
COC(=O)C1=C(C)N(Cc2ccco2)C(=O)/C1=C\c1ccc([N+](=O)[O-])cc1	-6%	u	4%	-34%	7.9µM*	-16
SMILES	SARS PLpro yeast	Pf growth 48h	HCV inhibitor	Pf growth 96h	Sm TGR inh	HCMV antiviral
O=C(NNCS(=O)(=O)O)c1ccncc1	x	12%	x	-9%	x	x
O=C(CSc1nc2cc(C(F)(F)F)ccc2n1Cc1ccccc1)NC1CCS(=O)(=O)C1 (configuration not stated)	19%	u	1%	12µM*	0%	-18
COc1ccccc1/C=C/c1nc2ccccc2c(=O)o1	x	x	17%	x	x	22
COCCN(C(=O)COC(=O)CCC(=O)c1cccs1)c1c(N)n(Cc2ccccc2)c(=O)[nH]c1=O	-3%	32%	7%	51%	-13%	-27
CCOC(=O)c1nnn(-c2nc(N3CCCC3)nc(N3CCCC3)n2)c1-c1ccccc1	4%	u	18µM*	2%	-23%	-24
C#Cc1ccc([C@H]2C=C(C(=O)O)O[C@@H](OCc3ccc(CO)cc3)C2)cc1	-2%	0%	41%	0%	35µM*	-10
Cc1ccc(C2=NN(S(=O)(=O)c3ccccc3)C(c3ccco3)C2)cc1 (configuration not stated)	0%	9.3µM*	13µM*	12µM*	0%	u
COc1ccc(NC(=O)CN(C)C(=O)c2cccc(S(=O)(=O)N3CCCc4ccccc43)c2)cc1	1%	13µM*	u	u	14%	10
O=C(Nc1cc(Cl)ccc1N1CCOCC1)C1CC1	0%	x	8%	x	x	24
O=C(c1ccccc1)c1ccc(OCC(O)CN2CCCCC2)cc1 (configuration not stated)	7%	u	u	x	-7%	40
